# Hit rate of the full screen: of about 340,000 compounds, about 2,000 (0.59%) were called active. Rule as the data show it: active = activation mostly above about 9.5% (no sharp cut-off); inactive = mostly below about 7.6%. For the sample, actives were picked, then their nearest neighbours and some compounds at random.
# Target: 5-hydroxytryptamine receptor 5A (Homo sapiens) (UniProt P47898)
# Test: activation of human 5-HT5A receptor – cell-based, luminescence, full-deck HTS, counter-screen for OPRM1-OPRD1 heterodimer agonist project, primary screen (AID 504692);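 also: 0% = cells with vehicle only and 100% = reference agonist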
# Conditions: HTR5A agonist assay, at 9.3 µM, active compounds read high
# Sequence of 5-hydroxytryptamine receptor 5A (Homo sapiens) (P47898 whole entry, looked up): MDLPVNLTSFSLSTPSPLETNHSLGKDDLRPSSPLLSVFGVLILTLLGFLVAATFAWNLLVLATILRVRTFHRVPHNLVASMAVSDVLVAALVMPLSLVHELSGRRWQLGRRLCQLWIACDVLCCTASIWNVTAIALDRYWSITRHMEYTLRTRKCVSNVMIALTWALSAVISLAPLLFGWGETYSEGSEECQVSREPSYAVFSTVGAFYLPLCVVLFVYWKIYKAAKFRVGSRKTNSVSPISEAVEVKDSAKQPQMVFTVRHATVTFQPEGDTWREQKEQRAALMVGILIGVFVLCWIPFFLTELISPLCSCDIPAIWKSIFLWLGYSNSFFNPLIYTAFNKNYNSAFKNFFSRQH
row,Structure (SMILES),activation
1,COc1cc(-c2c(-c3ccc4c(c3)OCO4)noc2C)ccc1F,-0.29% (inactive)
2,NS(=O)(=O)c1ccc(CNC(=S)NC(=O)c2ccco2)cc1,-0.69% (inactive)
3,CN(CCOc1ccc(Br)cc1)CC(=O)Nc1cccc(S(=O)(=O)NC2=NCCC2)c1,12.7% (active)
4,CCOC(=O)C(C)n1cnc2c(nnn2-c2ccc(F)cc2)c1=O (configuration not stated),0.23% (inactive)
5,Cc1cc(C(=O)OC(C)C(=O)Nc2cccc(S(=O)(=O)N3CCOCC3)c2)c(C)o1 (configuration not stated),1.13% (inactive)
6,O=C(CN(c1ccccc1)S(=O)(=O)c1ccc(Cl)cc1)Nc1ccccc1C(=O)N1CCCC1,-0.02% (inactive)
7,Cc1nn(CC(=O)NCc2ccccn2)c(C)c1[N+](=O)[O-],-1.81% (inactive)
8,CC(=O)Nc1ccc(N2C(=O)C3C4CC(=O)C(c5ccccc54)C3C2=O)cc1 (configuration not stated),-1.72% (inactive)
9,COC(=O)c1cc(C(=O)OCC(=O)Nc2cc(C)on2)cc([N+](=O)[O-])c1,14.7% (active)
10,COc1ccc(OC)c(C2C3=C(N=c4s/c(=C\c5cccc(O)c5)c(=O)n42)c2ccccc2CC3)c1 (configuration not stated),13.5% (active)
11,O=C(Nc1ccccc1Cc1ccccc1)c1ccc2c(c1)SC1=NS(=O)(=O)CCN12,6.02% (inactive)
12,COc1ccc(C(=O)Nc2cccc(NC(=O)c3ccc(OC)cc3OC)n2)c(OC)c1,13.4% (active)
13,CCc1nnc(NC(=O)CSCc2cc(=O)n3cc(C)sc3n2)s1,-1% (inactive)
14,COC(=O)c1cc(S(=O)(=O)N2CCN(c3cc(C)ccc3C)CC2)c[nH]1,14.8% (active)
15,CC1C(C)N(C(=O)CCl)c2ccccc2N1C(=O)CCl (configuration not stated),8.76% (active)
16,CCOc1ccc(CNC(=O)C2CCCN(c3nnc(C)c4c(C)n(-c5ccccc5)nc34)C2)cc1 (configuration not stated),7.35% (inactive)
17,C/C(=N\NC(=O)CSc1nc2ccccc2c(=O)n1-c1ccccc1C)c1cccs1,9.42% (inactive)
18,Cc1c(OC(C)C(=O)NCC2CCC(C(=O)O)CC2)ccc2c1oc(=O)c1ccccc12 (configuration not stated),1% (inactive)
19,COc1ccc(Br)cc1S(=O)(=O)N1CCN=C1C,2.3% (inactive)
20,Cc1nn(Cc2ccc(Cl)cc2)c(Cl)c1/C=N/NC(=O)c1cccnc1,4.12% (inactive)
21,OCCC1CN(Cc2cccc(OC3CCCC3)c2)CCN1Cc1ccsc1 (configuration not stated),0.37% (inactive)
22,O=C(OCc1ccc([N+](=O)[O-])cc1)C1CC(=O)N(Cc2ccccc2Cl)C1 (configuration not stated),-0.92% (inactive)

row,Structure (SMILES),activation
1,CCn1nnc(NC(=O)c2cc(Cl)c(OC)c(Cl)c2)n1,-6.18% (inactive)
2,Cc1nc(S(=O)(=O)c2ccc(Br)cc2)nc2c1CCC2,3.89% (inactive)
3,COc1ccc(CNC(=O)CN(Cc2ccccc2Cl)C(=O)c2csnn2)cc1,0.86% (inactive)
4,Cc1ccc(S(=O)(=O)Nc2nc(CN3CCOCC3)nc3sc(C)c(C)c23)cc1,7.7% (inactive)
5,CCN(CC)CCNC(=O)c1ccc(NC(=O)c2cc(-c3ccncc3)nc3ccccc23)cc1,2.22% (inactive)
6,N#Cc1c(C(F)(F)F)cc(-c2ccc(Cl)cc2)nc1SCC(=O)O,-1.06% (inactive)
7,O=C(NCc1cc(F)cc(C(F)(F)F)c1)C1CCC(=O)N(C2CCCC2)C1 (configuration not stated),2.09% (inactive)
8,COc1cccc(OCc2nnc3n2N=C(c2ccccc2)C(CC(=O)O)S3)c1 (configuration not stated),1.48% (inactive)
9,C/C(=N\NS(=O)(=O)c1cccc([N+](=O)[O-])c1)c1cc2ccccc2o1,11.2% (active)
10,Cc1ccc2[nH]cc(CCCN3C(=O)c4ccccc4C3=O)c2c1,-1.1% (inactive)
11,COc1ccc(NC(=O)CSc2nnc(-c3ccccc3F)n2C2CC2)cc1S(N)(=O)=O,-5.29% (inactive)
12,O=C(Nc1cccc(S(=O)(=O)N2CCCCC2)c1)c1cncc(Br)c1,0.4% (inactive)
13,COc1ccccc1CNS(=O)(=O)CC12CCC(CC1=O)C2(C)C (configuration not stated),-5.29% (inactive)
14,CCc1nnc(NC(=O)c2cc(S(=O)(=O)N3CCCCC3)ccc2C)s1,3.55% (inactive)
15,O=C(COC(=O)/C=C/c1ccc(S(=O)(=O)N2CCCCCC2)cc1)NCc1ccccc1Cl,-5.05% (inactive)
16,O=C(c1ccc(OC2CCN(C(=O)c3cccnc3)CC2)cc1)N1CCCCCC1,2.41% (inactive)
17,O=C1COc2ccc(C(=O)COC(=O)C3CC(O)CN3S(=O)(=O)c3ccc(Cl)cc3)cc2N1 (configuration not stated),2.08% (inactive)
18,CCCCN(CCCC)CCC(O)c1cc2c(Cl)cc(Cl)cc2c2cc(C(F)(F)F)ccc12 (configuration not stated),5.23% (inactive)
19,CC1CC(C)CN(CC(=O)N2c3ccccc3CCc3ccccc32)C1 (configuration not stated),-4.89% (inactive)
20,COc1ccc(N2CCN(C(=O)Cn3cnc4sc(C)c(S(=O)(=O)N5CCOCC5)c4c3=O)CC2)cc1,-1.42% (inactive)
21,C=CCOC(=O)C1=C[C@@H](c2ccc3c(c2)OCO3)C[C@@H](OCCCCO)O1,-2.46% (inactive)
22,CCN(CC(=O)Nc1ccc(S(=O)(=O)N2CCCC2)cc1)CC(=O)Nc1cccc(OC)c1,-2.62% (inactive)

row,Structure (SMILES),activation
1,CCOC(=O)C1CSC(CC(=O)Nc2ccc(OCC)cc2)C(=O)N1 (configuration not stated),-5.17% (inactive)
2,Cc1ccc2nc(-c3ccc(SCC(=O)Nc4cc(C)on4)nc3)[nH]c2c1,-0.96% (inactive)
3,O=C(CCN1CCCCC1)N=Nc1c(O)[nH]c2ccccc12,-0.47% (inactive)
4,CCn1c(C(C)C)n[nH]c1=S,1.98% (inactive)
5,Cc1ccc2c(C)c(C(=O)N3CCC(N4CCC(C(=O)NC5CC5)CC4)CC3)oc2c1,-4.49% (inactive)
6,Fc1ccccc1OCCSc1nc2ccccc2o1,4.15% (inactive)
7,COc1ccc2[nH]cc(CCN3C(=O)c4ccc(C(=O)O)cc4C3=O)c2c1,27% (active)
8,CC(=O)Nc1ccc(S(=O)(=O)NC2Cc3ccccc3C2)cc1,4.91% (inactive)
9,O=S(=O)(NC1CCCC1)c1ccc(-n2cnnn2)cc1,4.29% (inactive)
10,COCCCNC(=O)CN1CCN(Cc2ccccc2Cl)C1=O,2.41% (inactive)
11,O=C(c1ccc(Oc2ccc(Cl)cc2)c([N+](=O)[O-])c1)N1CCCC1,11% (active)
12,COc1ccc2c(CC(=O)OCC(=O)Nc3ccccc3[N+](=O)[O-])coc2c1,-1.41% (inactive)
13,C/C=C/C(=O)OCC(=O)Nc1ccc(F)cc1Cl,6.73% (inactive)
14,Cc1cccc2sc(N(CCCN(C)C)C(=O)CCS(=O)(=O)c3ccccc3)nc12,23.6% (active)
15,CCCNC(=S)N1CCCC(c2nc3ccccc3[nH]2)C1 (configuration not stated),2.29% (inactive)
16,Cc1cc(C)c(C)c(S(=O)(=O)Nc2cccnc2)c1C,13.8% (active)
17,CC(=O)c1cccc(OCc2cc(C(=O)NC(C)Cc3cccnc3)no2)c1 (configuration not stated),2.99% (inactive)
18,Cc1nc2ccccc2c(C(=O)O)c1-c1ccccn1,-0.26% (inactive)
19,Clc1ccc(CN2CCCCCC2)cc1Cl,1.18% (inactive)
20,COc1ccc(Cl)cc1NC(=O)CN(C)C(=O)c1cc(-c2cccs2)nn1-c1ccccc1,-7.03% (inactive)
21,CCCCCCCCCCOC(=O)Cn1c(COc2cccc(OC)c2)[n+](C)c2ccccc21,13.7% (active)
22,COc1cccc(CNCc2ccc3c(c2)OCO3)c1,9.7% (inactive)

row,Structure (SMILES),activation
1,CCOC(=O)c1c(/N=C/c2cc(C)ccc2O)sc2c1CCC2,3.38% (inactive)
2,Cc1ccc(S(=O)(=O)/N=C(/Nc2ccc3[nH]c(=O)[nH]c3c2)c2ccccc2)cc1,3.44% (inactive)
3,CCn1c(SCC(=O)Nc2ccc3c(c2)OCCO3)nnc1-c1ccncc1,3.29% (inactive)
4,COC(=O)c1cc(C)sc1NC(=O)CC1Nc2ccccc2NC1=O (configuration not stated),2.14% (inactive)
5,Cc1cc(C)c2nc(N(CCN(C)C)C(=O)/C=C/c3cccs3)sc2c1,11.5% (active)
6,COc1ccccc1CNC(=O)C1CCN(S(=O)(=O)c2ccc3c(c2)CC(C)N3C(=O)C2CC2)CC1 (configuration not stated),-0.1% (inactive)
7,COc1ccc(C2CC(c3cccs3)=Nc3ccccc3S2)cc1OC (configuration not stated),0.29% (inactive)
8,CC(Cc1ccccc1)C(=O)N(C)Cc1ccccc1 (configuration not stated),12.5% (active)
9,O=C(/C=C/c1cccc([N+](=O)[O-])c1)NCCSCc1ccco1,-1.08% (inactive)
10,O=C(Nc1cccc(S(=O)(=O)N2CCCC2)c1)c1cncc(Br)c1,0.81% (inactive)
11,Cc1cc(-c2ccc(C)c(S(=O)(=O)Nc3ccc(S(N)(=O)=O)cc3)c2)on1,1.19% (inactive)
12,O=C(COC(=O)c1cccnc1Cl)NC(=O)NC1CCCCC1,-1.43% (inactive)
13,CCc1c(C)c2c(C)[nH]nc2oc1=O,2.29% (inactive)
14,O=C(Nc1ccc(C(=O)N2CCOCC2)cc1)Nc1cccc(C(F)(F)F)c1,28.4% (active)
15,CCN(C(=O)CSc1nnc(-c2ccncc2)o1)c1ccccc1,-1.64% (inactive)
16,CCCCOc1ccc(NC(=O)CSCC(=O)OCC)cc1,-1.74% (inactive)
17,Cc1ccc(C(=O)Nc2nc3ccc(Cl)cc3s2)o1,5.48% (inactive)
18,CCCCCCCCn1c2c(c(=N)c3c1CCC3)CCCC2,12.5% (active)
19,COc1ccc(C(=O)C2CCCN(C(=O)c3ccc(OC)o3)C2)c(C)c1 (configuration not stated),-0.4% (inactive)
20,COc1ccc(C(=O)NC(C)CCc2ccccc2)c(OC)c1 (configuration not stated),3.2% (inactive)
21,COc1ccc(C(=O)NCc2ccc(Cl)cc2)cc1S(=O)(=O)N1CCCC1,-0.47% (inactive)

# From PubChem BioAssay AID504692 (The Scripps Research Institute Molecular Screening Center, 2011)
